From PubChem BioAssay
A selection: hits, their analogues and other compounds. The true share with any hit is near 3.4%.
Luciferase inh: blocks Photinus pyralis firefly luciferase activity; Potency, µM (top dose mostly 57.1 µM), inactives show at the highest dose activity change, negative = inhibition, hits mostly inhibitors; 72,000 tested, 2.2% active; purified firefly luciferase, luminescence, 8 min; note: % is set by controls: 0 for no effect and ±100 for the full control effect; nearly all actives have a fitted effect of over 40% in size
Target sequence (P08659 whole entry, looked up): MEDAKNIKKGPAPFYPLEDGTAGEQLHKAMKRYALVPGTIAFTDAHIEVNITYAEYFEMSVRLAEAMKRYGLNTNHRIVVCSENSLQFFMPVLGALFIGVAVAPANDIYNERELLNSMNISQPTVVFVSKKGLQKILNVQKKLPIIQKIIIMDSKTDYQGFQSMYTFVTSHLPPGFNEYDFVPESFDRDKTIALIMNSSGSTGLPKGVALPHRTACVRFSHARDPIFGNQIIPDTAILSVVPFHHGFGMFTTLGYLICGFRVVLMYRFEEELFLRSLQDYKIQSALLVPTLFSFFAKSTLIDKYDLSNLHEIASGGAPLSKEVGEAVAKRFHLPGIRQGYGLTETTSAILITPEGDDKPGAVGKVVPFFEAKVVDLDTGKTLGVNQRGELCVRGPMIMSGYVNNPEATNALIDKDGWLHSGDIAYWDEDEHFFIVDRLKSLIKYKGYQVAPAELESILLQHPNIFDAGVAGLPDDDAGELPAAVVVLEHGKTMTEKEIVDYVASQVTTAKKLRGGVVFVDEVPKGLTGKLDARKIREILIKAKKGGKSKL
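Here, luciferase activity is measured as luminescence following an 8 min room-temperature reaction at 10 uM ATP, pH 7.2. Every library sample is titrated.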
Imprint erasure: genomic imprint erasure induction | mouse ES Peg3-LacZ reporter, beta-gal luminescence, 40 h | Potency, µM (series often up to 60.7 µM), without a hit: at the highest dose activity change, positive = activation, most hits filed as activators | 110,000 tested, 0.02% active
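Each well holds 300 Peg3LacZ-Neo (maternal) female ES cells incubated 40 h at 37C, 5% CO2. LacZ is measured by BetaGlo luminescence, with AC50 and maximum efficacy derived from dose-response curves.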
p53ts 32C kill: kills p53ts cells at the permissive temperature | Potency, µM (doses to about 46.1 µM), without a hit: at the top dose activity change, negative = cytotoxicity, usual class: cytotoxic | H1299-p53A138V at 32C, ATP luminescence viability, 24 h | AID 924 | 130,000 tested, 0.93% active;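 note: 0% = DMSO and -100% = full killing by reference compound; nearly all actives have a fitted effect of over 55% in size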
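H1299-p53 A138V cells (temperature-sensitive p53) exposed 24 h to up to 46 uM compound at 32C, where p53 is wild-type in conformation. Viability read as ATP luminescence and normalised to DMSO and 100 uM tamoxifen. AC50 fitted with the Hill equation.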
Tau filament bind: binds recombinant human tau filaments. P10636. recombinant tau filaments, thioflavin S fluorescence, 15 h; filaments grown with octadecylsulfate alongside compound. Potency, µM (top dose mostly 57.1 µM), for inactives: at the highest dose activity change, negative = inhibition. 71,000 tested, 2% active. AID 596;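 note: % is set by controls: 0 for no effect and ±100 for the full control effect; actives lower thioflavin S fluorescence by blocking filaments or displacing dye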
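His-tagged recombinant human tau (exons 2, 3 and 10 included), 1 uM, was induced to fibrillize by 30 uM sodium octadecylsulfate with compound present. After 15 h at 37 C, thioflavine S fluorescence (ex 450, em 510 nm) was read.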
p53ts 39C tox: p53ts cell cytotoxicity, nonpermissive temperature. Potency, µM (doses to about 46.1 µM), without a hit: at the top dose activity change, negative = cell killing, most hits filed as cytotoxic. 130,000 tested, 1.5% active. H1299-p53A138V viability at 39C, ATP luminescence, 24 h; note: % is set by controls: 0 for no effect and ±100 for the full control effect; nearly all actives have a fitted effect of over 55% in size
* = called active by the depositor; i = inactive; ? = inconclusive; . = not tested or not shown; [ ] = another dose, or the depositor's remark. Calls come from the whole dose curve; as a rule, active = well fitted curve in the direction sought with a large enough effect; inconclusive = small, poorly fitted or top-dose-only effect, or another doubt; inactive = no such curve, though single readings can be large; an effect the other way counts as inactive or inconclusive. Potency is the fitted concentration of half-maximal effect.

SMILES	Luciferase inh	Imprint erasure	p53ts 32C kill	Tau filament bind	p53ts 39C tox
O=C(Nc1ccc(Oc2ccccc2)cc1)c1ccc(F)c(S(=O)(=O)N2CCN(c3ccccc3F)CC2)c1	.	-20.3%[10.9 µM]	3.7%	.	-17.3%
COCCNC(=O)CSc1nnc(NC(=O)Nc2ccc(C)cc2)s1	.	5.3%[10.9 µM]	11.2µM*	.	?
C[C@@H](Cc1ccccc1)Nc1ncnc2c1ncn2[C@@H]1O[C@@H](CO)[C@H](O)[C@@H]1O	-1.9%	.	40.7%	-8.8%	14.4%
CC(=NC1CCCCC1)C1=C(O)c2ccccc2C1=O	7.94µM*	-30.5%	?	15.8µM*	?
COc1ccc(CNS(=O)(=O)c2cc(C(=O)Nc3cc(Cl)cc(Cl)c3)ccc2F)cc1	.	-6.4%[10.9 µM]	3.3%	.	?
O=C(O)c1cccc(NC(=O)c2cccc(S(=O)(=O)N3CCCCC3)c2)c1	-10.9%	2.5%	-29.8%	2.7%	-0.9%
O=C(Nc1ccc(F)c(F)c1)c1cc(S(=O)(=O)NC2CCCCCC2)ccc1F	.	-7.9%[10.9 µM]	-12.6%	.	-13.6%
Cn1c(C(=O)Nc2ccc3c(c2)OCCO3)cc2sccc21	3.16µM*	-72.6%	12.6µM*	?	12.6µM*
Cc1ccc(NC(=O)c2ccc3ccccc3n2)nc1	6.31µM*	-20.8%	12.6µM*	-7.3%	?
O=C1CC2(CCCC2)CC(=O)N1CCNC[C@H]1COc2ccccc2O1	-0.6%	-15.9%	4.9%	31.6µM*	-6.5%
Cc1cccc(NC(=O)c2cnc3ccccn3c2=O)c1	-0.1%	-16.9%	0.8%	-6.9%	12.9%
C=CCN1CCc2c(cc(O)c(O)c2Cl)[C@H](c2ccccc2)C1	2.1%	.	-18.0%	-9.6%	-13.2%
O=C1C(C=NCc2cccnc2)=C(O)c2ccccc21	10µM*	-32.0%	?	?	-20.8%
CCc1ccc2nc(N3CCC(C(=O)O)CC3)sc2c1	.	-9.9%[10.9 µM]	6.31µM*	.	6.31µM*
Cc1cc(C(=O)Nc2ccc3c(c2)OCCO3)co1	.	.	10µM*	.	15.8µM*
CCCCN(C)CCCNC(=O)c1ccc2nc(N3CCCCC3)sc2c1	.	-10.7%[10.9 µM]	-7.3%	.	-4.3%
Cc1ccc(-c2cn3nc(C)c(C)nc3n2)cc1	2.51µM*	-85.9%	?	365.1%	?
c1ccc(-c2cn3c4c(sc3n2)CCCC4)cc1	0.398µM*	-87.9%	1µM*	41.6%	0.631µM*
COc1ccc(NC(=O)c2ccco2)cc1NC(=O)c1ccc(C)c(C)c1	.	10.5%[10.9 µM]	-14.7%	.	-29.1%
COC(=O)C1C(=O)C2=C(CC1C)NC(C)=C(C(=O)OC1CCCCC1)C2c1ccc(N(C)C)cc1 (configuration not stated)	1.8%	-15.1%	31.1%	25.1µM*	16.1%
Cn1c(=O)c(-c2cc(F)cc(F)c2)nc2cnc(N3CCNCC3)nc21	0.5%[11.4 µM]	-27.5%	-15.1%	5.01µM*	-23.6%
N#CC1=C(SCC(=O)NC2CC2)NC(=O)C(C#N)C12CCCCC2 (configuration not stated)	4.0%	-9.0%	6.2%	13.1%	6.8%
COc1ccc(C(=O)Nc2nc3ccccc3[nH]2)cc1OC	25.1µM*	-41.0%	?	6.2%	?
CCOc1ccccc1NC(=O)c1ccccc1-c1nc(-c2ccccc2OC)no1	25.1µM*	-27.7%	-19.5%	31.4%	-13.4%
Nc1nc2c(s1)CCc1c-2cnn1-c1ccccc1	7.94µM*	-71.9%	12.6µM*	20µM*	10µM*
SMILES	Luciferase inh	Imprint erasure	p53ts 32C kill	Tau filament bind	p53ts 39C tox
CCN(c1ccccc1)S(=O)(=O)c1ccc(NC(=O)c2cc(=O)c3cc(C)cc(C)c3o2)cc1	.	-11.5%[10.9 µM]	1.3%	.	3.6%
O=c1c2c3nc4ccccc4nc3n(/N=C/c3ccco3)c2ncn1CCC1=CCCCC1	-0.4%	8.7%	?	7.94µM*	-4.4%
CC(=O)n1c2ccccc2c2c(C#N)c(N3CCCCC3)sc21	-0.8%	-0.9%	5.8%	-24.3%	8.6%
COCC(=O)Nc1ccc(Nc2ccccc2)cc1	-3.1%	-6.3%	0.4%	7.94µM*	4.1%
COc1ccc(CNC(=O)Cn2ncc3c(=O)oc4ccc(C)cc4c32)c(OC)c1	.	-9.7%[10.9 µM]	3.2%	.	13.1%
COc1ccc(OCc2cccc(C(=O)Nc3cc(C)on3)c2)cc1	.	.	-4.2%	.	6.8%
Cc1ccccc1NC(=O)Nc1cccs1	.	-23.7%[10.9 µM]	-6.3%	.	10.4%
COc1cc(OC)cc(C(=O)Nc2ccc3c(c2)OCCO3)c1	.	-79.2%[10.9 µM]	12.6µM*	.	3.98µM*
Cc1ccc(C(=O)CSc2nc3cc(C(=O)NC4CCCC4)ccc3c(=O)n2CC2CCCO2)c(C)c1 (configuration not stated)	.	18.5%[10.9 µM]	15.6%	.	-21.0%
COc1cccc(NC(=O)Cn2c(=O)n(CCCCC(=O)NCc3ccccc3Cl)c(=O)c3ccccc32)c1	.	-2.8%[10.9 µM]	9.0%	.	9.5%
COCCNC(=O)c1ccccc1-c1nc(-c2ccccc2OC)no1	-10.2%	-10.8%	-12.2%	-17.0%	-4.3%
CCCOc1ccc(-c2nc3ccccc3c(=O)o2)cc1	.	-46.1%[10.9 µM]	10µM*	.	5.01µM*
CCc1ccc(Nc2cc(C)nc3nc(Cc4ccc(Cl)cc4)nn23)cc1	.	-13.7%[10.9 µM]	-12.2%	.	20µM*
COC(=O)C1C(=O)c2c([nH]c(C(=O)OC3CCCC3C)c2C)CC1C (configuration not stated)	10µM*	-25.8%	?	22.5%	-28.3%
COc1ccc(-c2csc(/C(C#N)=C/Nc3ccc4c(c3)OCCO4)n2)cc1	.	.	-23.9%	.	-3.9%
CCCCOc1ccc(C(=O)N2CCN(CCc3ccccn3)CC2)cc1	.	-14.7%[10.9 µM]	3.5%	.	0.1%
Cc1ccc(-n2ncc3c(N4CCCCCC4)ncnc32)cc1C	.	-15.7%[10.9 µM]	10µM*	.	?
O=C(CN1CCCC1)N1c2ccccc2Sc2ccccc21	-0.2%	-11.6%	1.0%	20µM*	6.9%
CCOc1ccccc1N1CCN(S(=O)(=O)c2ccc3c4c(cccc24)C(=O)N3)CC1	1.3%	-17.8%	18.9%	15.8µM*	15.9%
COc1ccc(NC(=O)c2c(-c3ccccc3)c(-c3ccccc3)nn(C)c2=O)c(OC)c1	.	8.7%[10.9 µM]	8.9%	.	6.0%
COCCSc1ccccc1C(=O)NCCCn1ccnc1	0.0%	-8.0%	0.1%	11.0%	3.4%
CCCCC(=O)Nc1cc(-c2cn3cccnc3n2)ccc1C	.	-9.1%[10.9 µM]	1.8%	.	-6.1%
COc1cccc2sc(Nc3nnc(-c4cccs4)o3)nc12	15.8µM*	-92.0%	?	52.1%	12.6µM*
COc1ccc(-c2nc(C)c(CCNC(=O)c3cccs3)s2)cc1	.	-6.3%[10.9 µM]	4.8%	.	-28.9%
O=C(/C=C/Nc1ccccc1Br)c1ccccn1	0.1µM*	-93.9%	0.794µM*	37.8%	1.26µM*
COc1ccc(CCNc2ncnc3c2cnn3-c2ccc(F)cc2)cc1	.	10.7%[10.9 µM]	-3.6%	.	-23.7%
CN1CCN(c2ncc3nc(CCc4ccccc4)c(=O)n(Cc4ccc(F)cc4)c3n2)CC1	-1.4%[11.4 µM]	.	-10.2%	114.6%	-8.2%
